The results in this text go back to PubChem BioAssay (Tox21).

The structures appear in SMILES notation. Records with an inconclusive call do not appear. A call without a number means that no potency is given here. Calls of active or inactive are those of the source. Calls come from the whole dose curve.

A short description of the assay: qHTS assay to identify small molecule agonists of the NFkB signaling pathway - cell viability counter screen (AID 1159515). Note: nearly all actives have a fitted effect of over 55% in size. The note with it: NFkB-bla ME-180 viability, CellTiter-Glo luminescence, 5 h; series mostly up to 61 µM. The text has this:
National Center for Advancing Translational Sciences [NCATS]
NIH Chemical Genomics Center [NCGC]
U.S. Environmental Protection Agency [EPA]
National Institutes of Environmental Health Sciences [NIEHS]
National Toxicology Program [NTP]
U.S. Food and Drug Administration [FDA]
Transcription factors and their stimulated target gene expression play pivotal roles across many cellular processes including responses to environmental stimuli. Proper regulation of associated pathways is critical to maintain cell health and function. Constitutive activation of transcription factor pathways has been implicated in tumors as it may block cellular functions such as apoptosis and lead to invasion and metastasis. One important transcription factor that stimulates gene expression in response to cytokines, UV radiation, and other stimuli is nuclear factor-kappa B (NFkB). To measure activation of the NFkB pathway, the CellSensor NFkB-bla ME-180 cell line (Life Technologies, Carlsbad, CA) that stably expresses beta-lactamase reporter gene under the regulation of a NF-kB response element was used. This assay allows measurement of the NFkB pathway activity induced by compounds in a ME-180 cell line. This system quantitates NF-kB activity using a FRET-based assay system where beta-lactamase expression disrupts FRET, allowing for fluorescent measurement of activity. This cell line has been used to screen the Tox21 10K compound library and to identify compounds that induce the NFkB pathway activity. The cytotoxicity of the Tox21 compound library against the NFkB-bla ME-180 cell line was tested in parallel by measuring cell viability using the CellTiter-Glo assay in the same wells.
Tox21 Assay Protocol Summary:
NFkB-bla ME-180 cells were dispensed at 2,000 cells/6 uL of assay medium per well into black wall/clear-bottom 1536-well plates using a Multidrop Combi (ThermoFisher Scientific, Waltham, MA) dispenser. After the assay plates were incubated at 37 C and 5% CO2 for an overnight, 23 nL of compounds dissolved in DMSO, positive controls or DMSO only was transferred to the assay plate by a Pintool station (Kalypsys, San Diego, CA). The assay plates were incubated at 37 C and 5% CO2 for 5 hr. One uL of LiveBLAzer B/G FRET substrate (Life Technologies) was added using a Flying Reagent Dispenser (Aurora Discovery, San Diego, CA) and the plates were incubated at room temperature for 1.5 hr. Fluorescence intensity (405 nm excitation, 460 nm and 530 nm emissions) was measured using an Envision plate reader (PerkinElmer, Shelton, CT). For cytotoxicity, 3 ul/well of CellTiter-Glo reagent was added into the assay plates using an FRD. After 30 min incubation at room temperature, the luminescence intensity was measured using a ViewLux plate reader (PerkinElmer).
(In general: qHTS replaces the single test concentration by a dilution series.)
Take `CCCOCC(C)O` (stereo not given): the Potency result was “inactive”.
In the case of `C=C(C)CC(C)(C)C` it was “inactive”.
`Cc1ccccc1Cl`: the Potency entry is “inactive”.
With `CC(=O)OCCC(C)C`, the Potency entry was “inactive”.
`COc1ccccc1[N+](=O)[O-]`: the Potency entry is “inactive”.
In the case of `CCCCCCC(=O)O`, the Potency result is “inactive”.
Next, `NC(=O)NC(N)=O`: “inactive”; `CC1(C)[C@@H](O[C@H]2O[C@H](C(=O)O)[C@@H](O)[C@H](O)[C@H]2O[C@@H]2O[C@H](C(=O)O)[C@@H](O)[C@H](O)[C@H]2O)CC[C@]2(C)[C@H]3C(=O)C=C4[C@@H]5C[C@@](C)(C(=O)O)CC[C@]5(C)CC[C@@]4(C)[C@]3(C)CC[C@@H]12`: “inactive”.
Regarding `Cc1ccccc1C=O`, the Potency entry is “inactive”.
In the case of `CC(C=O)Cc1ccc(C(C)(C)C)cc1` (stereo not given) it was “inactive”; in that of `CCCCCCCCC(=O)O`, “inactive”.
For `Nc1cccc(C(F)(F)F)c1`, the Potency entry is “inactive”.
On to `Cc1ccc(C(C)C)cc1`, for which the Potency entry was “inactive”.
Turning to `C[Si](C)(C)N[Si](C)(C)C`, the Potency entry was “inactive”.
For the compound `COc1ccc(N)c(OC)c1`, the Potency entry is “inactive”.
Take `N[C@@H](Cc1cc(I)c(Oc2ccc(O)c(I)c2)c(I)c1)C(=O)O`: the Potency result is “inactive”.
As to `Cc1ncc(CO)c(CO)c1O`, the Potency entry is “inactive”.
In the case of `Cc1ccc(C)c(S(=O)(=O)O)c1` it was “inactive”; in that of `CC(=O)OCc1ccc2c(c1)OCO2`, “inactive”.
For the compound `Cc1ccc(Cl)cc1`, the Potency entry is “inactive”.
In the case of `CC1(C)C(=O)N(Cl)C(=O)N1Cl` it was “inactive”.
Turning to `CCCCCCCCCCCC(=O)N(C)CC(=O)O`, the Potency entry was “inactive”.
Turning to `O=c1c(O)c(-c2ccc(O)c(O)c2)oc2cc(O)cc(O)c12`, the Potency entry was “inactive”.
In the case of `O=C(O)Cc1c[nH]c2ccccc12` it was “inactive”.
As for `C=C(CC(=O)O)C(=O)O`, the Potency entry was “inactive”.
With `NC(=O)c1ncn([C@@H]2O[C@H](CO)[C@@H](O)[C@H]2O)n1`, the Potency entry is “inactive”.
In the case of `CC(COCC(C)OC(=O)c1ccccc1)OC(=O)c1ccccc1` (stereo not given) it was “inactive”; in that of `CCCN(CCC)C(=O)SCC`, “inactive”.
Consider `CCn1cc(C(=O)O)c(=O)c2cc3c(cc21)OCO3`, for which the Potency result was “inactive”.
In the case of `CC(=O)OC/C=C(\C)CCC=C(C)C` it was “inactive”; in that of `CC(C)(C)NC[C@H](O)COc1nsnc1N1CCOCC1`, “inactive”.
Turning to `CN1Cc2c(N)cccc2C(c2ccccc2)C1` (stereo not given), the Potency result is “inactive”.
In the case of `CC(=O)C(C)C` it was “inactive”.
In the case of `Nc1cccc(N)n1` it was “inactive”.
Take `COc1cc(NC(=O)CC(C)=O)c(OC)cc1Cl`: the Potency result is “inactive”.
For `CN1CCCC1=O`, the Potency entry was “inactive”.
In the case of `CCCCCC(C)=O`, the Potency entry is “inactive”.
Take `O=[N+]([O-])c1ccccc1C(F)(F)F`: the Potency entry was “inactive”.
Turning to `OB(O)O`, the Potency entry is “inactive”.
In the case of `Cc1nnc(NS(=O)(=O)c2ccc(N)cc2)s1`, the Potency entry is “inactive”.
